Test results from article PMC7862700, “An all-to-all approach to the identification of sequence-specific readers for epigenetic DNA modifications on cytosine”.

Tests used:
Assay in all cases: DAPPL (digital affinity profiling via proximity ligation, sequencing); 10 mM Tris-HCl pH 7.5, 50 mM NaCl, 1 mM DTT, 4% glycerol, room temperature, 30 min; GST-TFs on glutathione beads, 16-mer random dsDNA library, 0.1% formaldehyde crosslink after washing; high values mean tight binding
[1] = molecular target: T1, FLI1 (Homo sapiens, UniProt Q01543 1-452); settings: protein: recombinant; tags: N-terminal GST; dsDNA, one strand shown
T1 sequence: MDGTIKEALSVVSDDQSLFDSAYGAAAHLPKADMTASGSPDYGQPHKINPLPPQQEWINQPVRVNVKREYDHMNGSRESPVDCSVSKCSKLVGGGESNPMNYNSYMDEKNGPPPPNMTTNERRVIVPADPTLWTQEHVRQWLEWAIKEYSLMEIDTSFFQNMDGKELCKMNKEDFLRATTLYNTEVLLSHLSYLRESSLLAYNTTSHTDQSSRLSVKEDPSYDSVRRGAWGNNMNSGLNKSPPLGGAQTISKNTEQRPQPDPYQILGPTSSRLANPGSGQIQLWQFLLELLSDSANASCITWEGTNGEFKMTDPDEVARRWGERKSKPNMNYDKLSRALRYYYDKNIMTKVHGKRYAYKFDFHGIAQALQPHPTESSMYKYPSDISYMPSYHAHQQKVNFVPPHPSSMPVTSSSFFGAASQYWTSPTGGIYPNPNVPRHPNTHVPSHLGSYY
Method in brief: (§1)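 Each value of binding signal is a hexamer's read frequency for a factor divided by the same hexamer's frequency in the tag-only sample. Barcoded, bead-captured GST fusions of human transcription factors made in yeast were pooled with that sample and incubated with 200 nmole of a random double-stranded 16-mer DNA library in Tris/NaCl/DTT/glycerol buffer at room temperature for 30 min. Washing, 0.1% formaldehyde crosslinking, proximity ligation, PCR and Illumina NextSeq500 sequencing followed.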

[2] = molecular target: T2, ELK1 (Homo sapiens, UniProt P19419 1-428); settings: protein: recombinant; tags: N-terminal GST; dsDNA, one strand shown
T2 sequence: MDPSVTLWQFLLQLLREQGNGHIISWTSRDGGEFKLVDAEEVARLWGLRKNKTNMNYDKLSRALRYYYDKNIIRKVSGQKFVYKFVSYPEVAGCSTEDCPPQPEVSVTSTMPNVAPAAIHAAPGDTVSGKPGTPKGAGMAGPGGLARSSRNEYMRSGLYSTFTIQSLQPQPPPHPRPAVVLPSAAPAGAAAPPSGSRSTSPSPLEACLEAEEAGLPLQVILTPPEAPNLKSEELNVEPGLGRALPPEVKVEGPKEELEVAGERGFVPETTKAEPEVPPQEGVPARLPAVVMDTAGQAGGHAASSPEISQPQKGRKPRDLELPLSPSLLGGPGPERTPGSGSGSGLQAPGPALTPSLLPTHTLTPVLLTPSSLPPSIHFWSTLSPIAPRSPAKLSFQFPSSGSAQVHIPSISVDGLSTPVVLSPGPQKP
Method in brief: as §1

[3] = molecular target: T3, GABPA (Homo sapiens, UniProt Q06546 1-454); settings: protein: recombinant; tags: N-terminal GST; dsDNA, one strand shown
T3 sequence: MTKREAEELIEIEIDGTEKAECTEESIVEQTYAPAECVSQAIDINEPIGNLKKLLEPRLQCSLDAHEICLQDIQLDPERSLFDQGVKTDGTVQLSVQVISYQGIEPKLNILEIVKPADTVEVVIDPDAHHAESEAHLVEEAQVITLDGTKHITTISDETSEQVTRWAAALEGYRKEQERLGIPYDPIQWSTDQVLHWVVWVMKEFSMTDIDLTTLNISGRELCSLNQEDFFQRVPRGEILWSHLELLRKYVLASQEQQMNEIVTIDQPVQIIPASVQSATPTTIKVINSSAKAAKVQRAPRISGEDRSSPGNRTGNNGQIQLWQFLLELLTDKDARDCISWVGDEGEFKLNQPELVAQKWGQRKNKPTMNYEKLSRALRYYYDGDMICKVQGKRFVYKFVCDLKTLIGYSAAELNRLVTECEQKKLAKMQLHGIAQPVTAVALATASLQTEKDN
Method in brief: as §1

[4] = molecular target: T4, ERG (Homo sapiens, UniProt P11308 1-479); settings: protein: recombinant; tags: N-terminal GST; dsDNA, one strand shown
T4 sequence: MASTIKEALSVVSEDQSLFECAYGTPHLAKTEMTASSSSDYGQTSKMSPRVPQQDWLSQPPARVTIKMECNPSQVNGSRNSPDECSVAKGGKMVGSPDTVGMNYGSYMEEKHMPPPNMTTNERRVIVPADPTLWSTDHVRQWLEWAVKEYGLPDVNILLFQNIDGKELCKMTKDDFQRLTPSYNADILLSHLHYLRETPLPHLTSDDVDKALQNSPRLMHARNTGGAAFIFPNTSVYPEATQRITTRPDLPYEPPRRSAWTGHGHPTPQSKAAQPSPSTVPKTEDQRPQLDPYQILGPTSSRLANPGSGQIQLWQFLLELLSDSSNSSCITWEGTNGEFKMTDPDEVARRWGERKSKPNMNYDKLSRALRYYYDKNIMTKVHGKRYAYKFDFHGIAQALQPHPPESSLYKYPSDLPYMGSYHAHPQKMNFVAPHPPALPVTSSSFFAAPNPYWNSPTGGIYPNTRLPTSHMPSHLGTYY
Method in brief: as §1

[5] = molecular target: ELF1 (Homo sapiens, UniProt P32519 1-619); settings: protein: recombinant; tags: N-terminal GST; dsDNA, one strand shown
Method in brief: as §1

[6] = molecular target: T5, EHF (Homo sapiens, UniProt Q9NZC4 1-300); settings: protein: recombinant; tags: N-terminal GST; dsDNA, one strand shown
T5 sequence: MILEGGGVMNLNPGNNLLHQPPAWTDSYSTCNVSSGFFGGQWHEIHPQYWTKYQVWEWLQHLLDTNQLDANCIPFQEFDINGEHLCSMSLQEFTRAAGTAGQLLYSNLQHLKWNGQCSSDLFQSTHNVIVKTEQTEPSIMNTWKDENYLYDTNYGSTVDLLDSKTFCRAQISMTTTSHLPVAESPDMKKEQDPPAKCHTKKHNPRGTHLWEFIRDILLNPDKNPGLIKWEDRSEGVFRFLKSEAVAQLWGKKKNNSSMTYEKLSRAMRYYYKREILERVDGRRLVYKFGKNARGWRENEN
Method in brief: as §1

[7] = molecular target: SPI1 (Homo sapiens, UniProt P17947 1-270); settings: protein: recombinant; tags: N-terminal GST; dsDNA, one strand shown
Method in brief: as §1

[8] = molecular target: SPIB (Homo sapiens, UniProt Q01892 1-262); settings: protein: recombinant; tags: N-terminal GST; dsDNA, one strand shown
Method in brief: as §1

[9] = molecular target: T6, ELK3 (Homo sapiens, UniProt P41970 1-407); settings: protein: recombinant; tags: N-terminal GST; dsDNA, one strand shown
T6 sequence: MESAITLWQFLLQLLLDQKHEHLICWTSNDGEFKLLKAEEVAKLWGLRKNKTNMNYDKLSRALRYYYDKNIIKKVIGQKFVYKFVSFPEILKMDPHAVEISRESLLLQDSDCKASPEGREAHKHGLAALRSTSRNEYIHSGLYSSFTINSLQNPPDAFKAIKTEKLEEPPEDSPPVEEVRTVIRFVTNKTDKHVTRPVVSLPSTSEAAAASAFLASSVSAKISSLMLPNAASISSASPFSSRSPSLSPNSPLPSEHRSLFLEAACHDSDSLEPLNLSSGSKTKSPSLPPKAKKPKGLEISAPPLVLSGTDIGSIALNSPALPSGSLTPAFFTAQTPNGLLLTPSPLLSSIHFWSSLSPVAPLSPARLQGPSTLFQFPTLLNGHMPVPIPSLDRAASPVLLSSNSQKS
Method in brief: as §1

[10] = molecular target: T7, FEV (Homo sapiens, UniProt Q99581 1-238); settings: protein: recombinant; tags: N-terminal GST; dsDNA, one strand shown
T7 sequence: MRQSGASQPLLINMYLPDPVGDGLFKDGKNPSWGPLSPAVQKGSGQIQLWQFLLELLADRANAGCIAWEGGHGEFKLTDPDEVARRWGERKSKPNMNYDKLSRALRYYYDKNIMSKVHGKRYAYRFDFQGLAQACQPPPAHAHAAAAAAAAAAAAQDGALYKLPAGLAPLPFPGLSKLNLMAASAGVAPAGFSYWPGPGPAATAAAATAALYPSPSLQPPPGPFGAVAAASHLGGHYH
Method in brief: as §1

[11] = molecular target: ETV5 (Homo sapiens, UniProt P41161 1-510); settings: protein: recombinant; tags: N-terminal GST; dsDNA, one strand shown
Method in brief: as §1

[12] = molecular target: HSF1 (Homo sapiens, UniProt Q00613 1-529); settings: protein: recombinant; tags: N-terminal GST; chain copies: 3; dsDNA, one strand shown
Method in brief: as §1

[13] = molecular target: T8, SPIC (Homo sapiens, UniProt Q8N5J4 1-248); settings: protein: recombinant; tags: N-terminal GST; dsDNA, one strand shown
T8 sequence: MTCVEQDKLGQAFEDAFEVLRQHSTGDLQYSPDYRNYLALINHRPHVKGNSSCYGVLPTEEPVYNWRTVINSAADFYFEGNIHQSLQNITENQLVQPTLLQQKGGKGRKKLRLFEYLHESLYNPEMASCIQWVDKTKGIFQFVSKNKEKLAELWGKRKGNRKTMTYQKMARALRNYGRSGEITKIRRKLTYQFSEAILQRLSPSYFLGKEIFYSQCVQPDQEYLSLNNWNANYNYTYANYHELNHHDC
Method in brief: as §1

[14] = molecular target: ELF4 (Homo sapiens, UniProt Q99607 1-663); settings: protein: recombinant; tags: N-terminal GST; dsDNA, one strand shown
Method in brief: as §1

[15] = molecular target: T9, ELK4 (Homo sapiens, UniProt P28324-2 1-405); settings: protein: recombinant; tags: N-terminal GST; dsDNA, one strand shown
T9 sequence: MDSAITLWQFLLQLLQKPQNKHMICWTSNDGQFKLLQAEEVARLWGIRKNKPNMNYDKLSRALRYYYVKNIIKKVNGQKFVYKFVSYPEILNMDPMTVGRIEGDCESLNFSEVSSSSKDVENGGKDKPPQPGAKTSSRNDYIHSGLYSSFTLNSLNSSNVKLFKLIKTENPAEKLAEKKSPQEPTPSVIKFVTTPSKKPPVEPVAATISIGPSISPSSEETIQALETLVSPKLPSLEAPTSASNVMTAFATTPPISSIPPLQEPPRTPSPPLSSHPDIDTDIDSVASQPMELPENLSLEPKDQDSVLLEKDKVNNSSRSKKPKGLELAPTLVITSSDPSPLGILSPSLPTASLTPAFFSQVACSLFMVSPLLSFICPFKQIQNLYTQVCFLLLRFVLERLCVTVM
Method in brief: as §1

[16] = molecular target: T10, ETV2 (Homo sapiens, UniProt O00321 1-342); settings: protein: recombinant; tags: N-terminal GST; dsDNA, one strand shown
T10 sequence: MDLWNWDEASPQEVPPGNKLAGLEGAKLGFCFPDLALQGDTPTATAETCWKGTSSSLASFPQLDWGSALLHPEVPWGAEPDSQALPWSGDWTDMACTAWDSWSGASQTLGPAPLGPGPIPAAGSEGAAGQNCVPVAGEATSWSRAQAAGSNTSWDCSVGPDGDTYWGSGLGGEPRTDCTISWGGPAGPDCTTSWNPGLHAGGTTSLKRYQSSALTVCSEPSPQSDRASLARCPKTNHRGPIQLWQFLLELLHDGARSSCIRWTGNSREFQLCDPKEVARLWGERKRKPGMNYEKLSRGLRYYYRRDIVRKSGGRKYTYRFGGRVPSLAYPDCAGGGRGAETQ
Method in brief: as §1

[17] = molecular target: T11, ELF3 (Homo sapiens, UniProt P78545 1-371); settings: protein: recombinant; tags: N-terminal GST; dsDNA, one strand shown
T11 sequence: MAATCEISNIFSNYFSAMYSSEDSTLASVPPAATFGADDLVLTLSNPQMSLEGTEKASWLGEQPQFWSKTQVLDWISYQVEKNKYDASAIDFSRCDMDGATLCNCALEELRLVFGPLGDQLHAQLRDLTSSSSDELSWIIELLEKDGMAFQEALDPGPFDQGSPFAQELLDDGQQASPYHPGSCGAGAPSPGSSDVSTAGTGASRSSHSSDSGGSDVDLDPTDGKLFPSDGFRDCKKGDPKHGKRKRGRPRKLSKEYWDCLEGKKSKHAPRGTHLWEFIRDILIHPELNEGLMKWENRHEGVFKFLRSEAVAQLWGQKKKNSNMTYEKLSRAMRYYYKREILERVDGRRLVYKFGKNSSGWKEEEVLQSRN
Method in brief: as §1

[18] = molecular target: CRX (Homo sapiens, UniProt O43186 1-299); settings: protein: recombinant; tags: N-terminal GST; dsDNA, one strand shown
Method in brief: as §1

[19] = molecular target: ETV1 (Homo sapiens, UniProt P50549 1-477); settings: protein: recombinant; tags: N-terminal GST; dsDNA, one strand shown
Method in brief: as §1

ETV1, sequence (P50549 whole entry): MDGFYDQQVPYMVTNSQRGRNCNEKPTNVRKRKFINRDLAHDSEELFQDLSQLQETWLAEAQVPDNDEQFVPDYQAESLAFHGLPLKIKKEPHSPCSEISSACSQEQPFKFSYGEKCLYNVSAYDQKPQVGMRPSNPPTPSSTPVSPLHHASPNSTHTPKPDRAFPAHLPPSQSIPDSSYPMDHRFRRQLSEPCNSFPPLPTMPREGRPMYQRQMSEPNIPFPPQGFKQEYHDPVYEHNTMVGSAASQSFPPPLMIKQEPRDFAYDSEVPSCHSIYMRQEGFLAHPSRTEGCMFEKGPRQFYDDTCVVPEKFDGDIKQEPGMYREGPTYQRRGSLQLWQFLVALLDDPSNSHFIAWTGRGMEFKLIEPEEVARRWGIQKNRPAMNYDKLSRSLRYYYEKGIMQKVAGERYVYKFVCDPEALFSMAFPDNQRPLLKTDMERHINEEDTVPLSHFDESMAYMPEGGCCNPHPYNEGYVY
ETV5, sequence (P41161 whole entry): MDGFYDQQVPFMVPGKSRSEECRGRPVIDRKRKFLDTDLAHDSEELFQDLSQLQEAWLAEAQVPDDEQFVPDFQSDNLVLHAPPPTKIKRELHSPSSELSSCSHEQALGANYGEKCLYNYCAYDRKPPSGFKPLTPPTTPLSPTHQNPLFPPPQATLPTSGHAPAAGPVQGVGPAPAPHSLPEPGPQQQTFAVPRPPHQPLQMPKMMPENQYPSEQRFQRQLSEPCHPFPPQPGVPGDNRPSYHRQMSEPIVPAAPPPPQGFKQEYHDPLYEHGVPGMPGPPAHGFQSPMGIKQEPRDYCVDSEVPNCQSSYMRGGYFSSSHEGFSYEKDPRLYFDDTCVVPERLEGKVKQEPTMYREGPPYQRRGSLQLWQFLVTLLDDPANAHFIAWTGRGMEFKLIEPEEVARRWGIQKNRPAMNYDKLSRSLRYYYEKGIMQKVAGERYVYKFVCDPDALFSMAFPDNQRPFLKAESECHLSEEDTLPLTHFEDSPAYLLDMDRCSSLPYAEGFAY
ELF4, sequence (Q99607 whole entry): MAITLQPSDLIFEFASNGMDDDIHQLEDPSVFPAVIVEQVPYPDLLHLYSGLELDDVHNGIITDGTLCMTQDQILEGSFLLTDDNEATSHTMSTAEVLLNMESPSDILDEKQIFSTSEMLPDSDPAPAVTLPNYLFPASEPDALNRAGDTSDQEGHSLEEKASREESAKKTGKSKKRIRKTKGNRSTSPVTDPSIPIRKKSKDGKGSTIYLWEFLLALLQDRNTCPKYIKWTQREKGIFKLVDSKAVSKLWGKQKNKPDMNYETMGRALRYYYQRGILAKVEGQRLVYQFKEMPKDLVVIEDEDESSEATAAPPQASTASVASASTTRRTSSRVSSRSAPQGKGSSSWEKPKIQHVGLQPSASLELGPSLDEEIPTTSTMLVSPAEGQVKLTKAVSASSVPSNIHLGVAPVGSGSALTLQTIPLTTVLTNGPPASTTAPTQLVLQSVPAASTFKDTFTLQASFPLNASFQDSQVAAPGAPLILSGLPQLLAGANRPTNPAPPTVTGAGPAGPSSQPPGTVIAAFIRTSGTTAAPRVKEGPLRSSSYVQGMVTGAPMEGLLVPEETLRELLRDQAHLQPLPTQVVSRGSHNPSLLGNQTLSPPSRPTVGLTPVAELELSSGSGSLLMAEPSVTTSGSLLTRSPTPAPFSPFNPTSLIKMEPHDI
ELF1, sequence (P32519 whole entry): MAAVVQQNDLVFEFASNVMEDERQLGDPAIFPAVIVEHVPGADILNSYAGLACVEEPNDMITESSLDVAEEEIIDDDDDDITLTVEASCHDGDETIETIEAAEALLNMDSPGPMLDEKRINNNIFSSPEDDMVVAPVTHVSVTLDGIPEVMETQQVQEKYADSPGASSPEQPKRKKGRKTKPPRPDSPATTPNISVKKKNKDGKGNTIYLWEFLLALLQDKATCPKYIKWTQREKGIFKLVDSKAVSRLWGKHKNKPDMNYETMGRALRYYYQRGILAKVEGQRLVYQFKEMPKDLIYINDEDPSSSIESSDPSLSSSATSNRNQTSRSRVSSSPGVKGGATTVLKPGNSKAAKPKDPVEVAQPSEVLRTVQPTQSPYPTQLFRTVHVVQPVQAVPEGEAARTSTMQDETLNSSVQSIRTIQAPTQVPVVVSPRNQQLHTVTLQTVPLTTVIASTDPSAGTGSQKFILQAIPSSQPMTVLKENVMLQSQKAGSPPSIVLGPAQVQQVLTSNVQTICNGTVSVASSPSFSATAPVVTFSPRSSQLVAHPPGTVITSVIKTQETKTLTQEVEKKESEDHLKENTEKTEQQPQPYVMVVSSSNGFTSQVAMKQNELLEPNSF
HSF1, sequence (Q00613 whole entry): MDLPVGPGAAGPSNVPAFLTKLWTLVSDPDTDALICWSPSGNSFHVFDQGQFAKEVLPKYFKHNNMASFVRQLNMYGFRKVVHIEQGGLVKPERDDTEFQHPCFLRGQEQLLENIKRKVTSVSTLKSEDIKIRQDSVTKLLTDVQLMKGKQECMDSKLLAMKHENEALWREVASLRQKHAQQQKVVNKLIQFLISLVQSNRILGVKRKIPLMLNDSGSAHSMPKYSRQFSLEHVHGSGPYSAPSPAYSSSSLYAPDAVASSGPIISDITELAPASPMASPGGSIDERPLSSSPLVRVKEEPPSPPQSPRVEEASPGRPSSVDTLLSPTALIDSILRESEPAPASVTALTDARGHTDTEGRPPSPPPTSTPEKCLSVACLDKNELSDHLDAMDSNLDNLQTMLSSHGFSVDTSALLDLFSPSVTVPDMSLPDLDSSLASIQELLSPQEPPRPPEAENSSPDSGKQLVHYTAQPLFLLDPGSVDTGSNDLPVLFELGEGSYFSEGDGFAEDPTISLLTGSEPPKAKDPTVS
SPIB, sequence (Q01892 whole entry): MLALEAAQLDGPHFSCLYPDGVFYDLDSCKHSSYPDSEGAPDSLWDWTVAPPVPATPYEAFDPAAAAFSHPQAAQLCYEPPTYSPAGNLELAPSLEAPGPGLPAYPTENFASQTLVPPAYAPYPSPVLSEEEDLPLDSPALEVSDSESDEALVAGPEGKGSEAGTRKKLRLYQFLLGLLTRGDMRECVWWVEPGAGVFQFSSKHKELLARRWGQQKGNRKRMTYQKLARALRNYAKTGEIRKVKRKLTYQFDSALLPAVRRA
CRX, sequence (O43186 whole entry): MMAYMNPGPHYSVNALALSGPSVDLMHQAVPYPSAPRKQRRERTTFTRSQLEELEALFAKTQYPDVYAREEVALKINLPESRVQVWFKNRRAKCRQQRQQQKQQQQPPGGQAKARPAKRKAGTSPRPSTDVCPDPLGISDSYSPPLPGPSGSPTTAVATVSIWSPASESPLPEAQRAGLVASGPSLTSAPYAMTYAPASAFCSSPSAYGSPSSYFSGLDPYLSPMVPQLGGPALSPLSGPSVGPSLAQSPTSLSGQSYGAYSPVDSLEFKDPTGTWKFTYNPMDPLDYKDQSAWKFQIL

TAATGA
binding signal [1]: 1.09 fold enrichment (6-mer frequency, TF over GST control) | binding signal [2]: 1.21 fold enrichment (6-mer frequency, TF over GST control) | binding signal [3]: 1.26 fold enrichment (6-mer frequency, TF over GST control) | binding signal [4]: 1.02 fold enrichment (6-mer frequency, TF over GST control) | binding signal [5]: 1.1 fold enrichment (6-mer frequency, TF over GST control) | binding signal [6]: 1.2 fold enrichment (6-mer frequency, TF over GST control) | binding signal [7]: 1.22 fold enrichment (6-mer frequency, TF over GST control) | binding signal [8]: 1.16 fold enrichment (6-mer frequency, TF over GST control) | binding signal [9]: 1.21 fold enrichment (6-mer frequency, TF over GST control) | binding signal [10]: 1.12 fold enrichment (6-mer frequency, TF over GST control) | binding signal [11]: 1.12 fold enrichment (6-mer frequency, TF over GST control) | binding signal [12]: 1.37 fold enrichment (6-mer frequency, TF over GST control) | binding signal [13]: 1.11 fold enrichment (6-mer frequency, TF over GST control) | binding signal [14]: 1.17 fold enrichment (6-mer frequency, TF over GST control) | binding signal [15]: 1.12 fold enrichment (6-mer frequency, TF over GST control) | binding signal [16]: 1.13 fold enrichment (6-mer frequency, TF over GST control) | binding signal [17]: 1.12 fold enrichment (6-mer frequency, TF over GST control) | binding signal [18]: 1.7 fold enrichment (6-mer frequency, TF over GST control) | binding signal [19]: 1.19 fold enrichment (6-mer frequency, TF over GST control)
